An excerpt weighted towards active compounds, which were near 2.7% of everything screened.
IP6K1 inhibitor: Primary qHTS assay for small molecule inhibitors of Inositol hexaphosphate kinase 1 (IP6K1) | Inositol hexakisphosphate kinase 1 (Homo sapiens), Q92551 | IP6K1 kinase, ADP-Glo luminescence, 2 h; stronger effect = lower value | activity change, % (series mostly up to about 58 µM) | actives 0.81% (n = 140,000) | AID 1645851, 2021; in the data active = activity change below about -25%; note: % is set by controls: 0 for no effect and ±100 for the full control effect
Target sequence (Q92551 whole entry, looked up): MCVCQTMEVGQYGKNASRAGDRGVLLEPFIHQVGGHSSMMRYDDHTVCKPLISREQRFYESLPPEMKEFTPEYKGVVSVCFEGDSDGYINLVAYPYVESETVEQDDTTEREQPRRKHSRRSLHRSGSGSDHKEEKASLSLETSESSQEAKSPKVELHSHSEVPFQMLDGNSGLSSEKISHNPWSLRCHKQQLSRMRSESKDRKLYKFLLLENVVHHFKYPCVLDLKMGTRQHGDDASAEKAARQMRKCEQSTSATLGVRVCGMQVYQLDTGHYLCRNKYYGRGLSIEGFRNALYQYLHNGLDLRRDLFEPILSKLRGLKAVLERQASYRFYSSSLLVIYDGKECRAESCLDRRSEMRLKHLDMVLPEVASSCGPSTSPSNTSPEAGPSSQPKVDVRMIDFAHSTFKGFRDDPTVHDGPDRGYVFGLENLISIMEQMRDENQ
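ADP-Glo luminescence measures ADP made by human IP6K1 during a 2 h RT reaction with ATP/IP6 (mix at 1.3 mM/130 uM); top library doses 57.5 and 19.1 uM final.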
KDM5B inhibitor: Primary screen for KDM5B Histone Demethylases FDH-coupled qHTS; Lysine-specific demethylase 5B (Homo sapiens), Q9UGL1; KDM5B demethylase, FDH-coupled NADH fluorescence (FDH is formaldehyde dehydrogenase); Potency, µM (titrated, usually from 57.7 µM), hits mostly inhibitors; actives 2.6% (n = 220,000); active = well fitted inhibition curve with a large enough effect; inconclusive = small, poorly fitted or top-dose-only effect; inactive = no such curve, though single readings can be large or run the other way; note: potency is the fitted concentration of half-maximal effect; 0% is about no effect; nearly all actives have a fitted effect of over 70% in size
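Coupled FDH/NAD⁺ fluorescence readout. KDM5BΔAP 200 nM final; compound titration, 10 min RT preincubation; substrate mix 12.5 µM H3K4me3, 25 µM 2-OG, 50 µM Fe(II), 100 µM ascorbate, 0.25 mM NAD⁺, 0.25 U/mL FDH; ΔRFU over 30 min.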
Active calls of the source: *; [ ] = another dose, or the depositor's remark.

How did COc1ccc(C)cc1-n1nnc(-c2nc(-c3ccccc3)no2)c1N do in these assays?
KDM5B inhibitor: inactive

What do the screens show for `C#CCNC(=O)c1nc(-c2ccsc2)c2cnccn12`?
IP6K1 inhibitor: 2; KDM5B inhibitor: 32µM*

What do the screens show for `Cc1cc(NC(=O)CN2CCN(C(=O)c3ccc(C)c(F)c3)CC2)no1`?
KDM5B inhibitor: inactive

How did O=C1Nc2ccccc2C1(c1ccc(O)cc1)c1ccc(O)cc1 do in these assays?
IP6K1 inhibitor: 5

How did O=C(NCc1ccccc1F)C1CCN(c2ccnc3ccnn23)CC1 do in these assays?
IP6K1 inhibitor: 1

How did CCC(C)C(=O)N1CCC2(CC1)NCCc1c2[nH]c2ccc(OC)cc12 (configuration not stated) do in these assays?
IP6K1 inhibitor: -4; KDM5B inhibitor: 32µM*

Results for CCCN1CCN(C(=O)c2cc(NC(=O)C3CCC3)cc3nc(C)ccc23)CC1 ?
IP6K1 inhibitor: -1; KDM5B inhibitor: 22µM*

Results for COc1ccc(C)cc1CN1CCN(C(=O)Nc2ccc(F)cc2)CC1 ?
KDM5B inhibitor: inactive

Results for O=C(NCCc1ccc(Cl)cc1)C1CCCN(c2ccnc3ccnn23)C1 (configuration not stated) ?
IP6K1 inhibitor: -5

Results for C=CCC(C)(C)NC(C)c1ccccc1 (configuration not stated) ?
KDM5B inhibitor: inactive

What do the screens show for `CN1Cc2c(cc(N3CCOCC3)nc2-c2cnn(C)c2)C1=O`?
IP6K1 inhibitor: 15; KDM5B inhibitor: 40µM*

Results for Cc1nc(CCC(=O)NCc2ccc3[nH]c(-c4ccccc4F)c(C)c3c2)n[nH]1 ?
IP6K1 inhibitor: 18; KDM5B inhibitor: 25µM*

Results for COc1ccc(C2(C(=O)N3CCN(c4ccccn4)CC3)CCOCC2)cc1 ?
IP6K1 inhibitor: -6; KDM5B inhibitor: 79µM*

Results for Clc1cccc(CNCCN2CCCC2)c1Cl ?
KDM5B inhibitor: inactive

How did Cc1ccc(CN2CCCCCCNC(=O)[C@@H]3C[C@@H](C(=O)NCCc4cnc[nH]4)C[C@@H]32)o1 do in these assays?
IP6K1 inhibitor: 13; KDM5B inhibitor: inconclusive

What do the screens show for `COc1ccccc1C(=O)NC1CCN(c2cc(-c3cccs3)[nH]n2)C1` (configuration not stated)?
IP6K1 inhibitor: 5; KDM5B inhibitor: 16µM*

What do the screens show for `CC(C)CNc1ccc2c(n1)C(C)(C(=O)NC1CCC(O)CC1)CN(Cc1ccccc1)C2` (configuration not stated)?
IP6K1 inhibitor: -1; KDM5B inhibitor: inactive

How did CN1CCCN(S(=O)(=O)c2ccc(C(F)(F)F)cc2)c2ccccc21 do in these assays?
IP6K1 inhibitor: 0; KDM5B inhibitor: 14µM*

What do the screens show for `CC(C)C[C@@H]1N[C@H](C(=O)NCc2cccs2)Cc2cn(CC3CC3)c3cccc1c23`?
IP6K1 inhibitor: 3; KDM5B inhibitor: inconclusive

What do the screens show for `O=C1Nc2ccc(-c3ccc4c(c3)OCO4)cc2C(=O)N2CCN(C(=O)NC3CCCCC3)C[C@H]12`?
IP6K1 inhibitor: -9; KDM5B inhibitor: 11µM*

Results for Cc1ccc(C(=O)CCC(=O)CCC(=O)O)s1 ?
KDM5B inhibitor: inactive

How did O=C(NC1CCN(c2cc(-c3cccs3)[nH]n2)C1)c1cccs1 (configuration not stated) do in these assays?
IP6K1 inhibitor: 8; KDM5B inhibitor: inconclusive

Results for CC(C)(C)CC(=O)N1CCN2C(=O)c3cc(-c4cccc(C(F)(F)F)c4)ccc3NC(=O)[C@H]2C1 ?
IP6K1 inhibitor: -5; KDM5B inhibitor: inactive

What do the screens show for `CC(Nc1nc2c(c(=O)[nH]c(=O)n2C)n1CCCc1ccccc1)c1ccccc1` (configuration not stated)?
KDM5B inhibitor: inactive

Results for COc1cccc2c1cc1c(=O)n(CC(=O)N3CCN(c4cc(Cl)ccc4C)CC3)nc(C)n12 ?
IP6K1 inhibitor: -8; KDM5B inhibitor: inconclusive

What do the screens show for `Clc1ccc(-c2ccc(CNc3ncn[nH]3)o2)cc1`?
KDM5B inhibitor: inactive

What do the screens show for `Cc1ccc(C(=O)NCc2nnc3ccc(-c4ccc(C)c(C)c4)nn23)s1`?
IP6K1 inhibitor: 18; KDM5B inhibitor: 28µM*

Results for CCN(CC)C(=O)CSc1nc2c(cc1C#N)CCCC2 ?
KDM5B inhibitor: inactive

Results for COc1cccc(-c2ccc(C(=O)O)cc2)c1 ?
IP6K1 inhibitor: -20; KDM5B inhibitor: 112µM*

How did O=C(Nc1ccc2oc(-c3cccc(F)c3)nc2c1)c1ccc2ccccc2c1 do in these assays?
IP6K1 inhibitor: 14; KDM5B inhibitor: inactive[11.5 µM]

Results for Cc1noc(C)c1-c1cc2c(cc(-c3ccccc3)n2C)c(-c2cccnc2)n1 ?
IP6K1 inhibitor: -14; KDM5B inhibitor: inactive

How did CC1C(=O)N(Cc2ncc(-c3ccc(F)cc3)o2)C(=O)N1c1ccccc1 (configuration not stated) do in these assays?
KDM5B inhibitor: inactive

How did O=C(c1cccc(F)c1)N(Cc1ccco1)C1CC1 do in these assays?
KDM5B inhibitor: inactive

What do the screens show for `CC1=C[C@@H](CO)[C@H](C(C)C)C[C@H]1Cc1nnc(-c2ccc(N(C)C)cc2)o1`?
IP6K1 inhibitor: 22; KDM5B inhibitor: 32µM*

Results for O=C(N[C@H]1CCN2C(=O)c3cc(-c4cccs4)ccc3NC(=O)[C@H]12)c1cccc(F)c1 ?
IP6K1 inhibitor: -10; KDM5B inhibitor: 28µM*

Results for O=C(COc1ccc2c(c1)CCC2)NC1CCS(=O)(=O)C1 (configuration not stated) ?
KDM5B inhibitor: inactive

How did COc1ccc(-c2cc3nc4c(c(=O)n3[nH]2)CN(C(=O)c2sccc2C)CC4)cc1 do in these assays?
IP6K1 inhibitor: 3; KDM5B inhibitor: inconclusive

What do the screens show for `COCCCNC(=O)N[C@@H]1CN(c2ncccn2)C[C@H]1CN(C)C`?
IP6K1 inhibitor: 26; KDM5B inhibitor: 32µM*

Results for Cc1ncoc1C(=O)N1CCC2(CCCN(C3CCOCC3)C2=O)C1 (configuration not stated) ?
IP6K1 inhibitor: 7; KDM5B inhibitor: inactive

What do the screens show for `CCCn1cc(-c2ccnc(NCc3c(F)ccc(C)c3F)n2)c(C)n1`?
IP6K1 inhibitor: 0; KDM5B inhibitor: inconclusive

What do the screens show for `O=C(CSc1ncnc2nc[nH]c12)Nc1cc(Cl)cc(Cl)c1`?
KDM5B inhibitor: inactive

How did O=C(NC1CC1)c1cc(C2CC2)nc2onc(C3CCCNC3)c12 (configuration not stated) do in these assays?
IP6K1 inhibitor: -2; KDM5B inhibitor: inconclusive

Results for COc1ccc(-c2nc(N3CCOCC3)cc3c2CN(Cc2cnn(C)c2)C3=O)cn1 ?
IP6K1 inhibitor: 12; KDM5B inhibitor: 40µM*

How did O=C(Nc1ccc(F)c(F)c1)c1cc(S(=O)(=O)C2CCS(=O)(=O)C2)ccc1F (configuration not stated) do in these assays?
KDM5B inhibitor: inactive

What do the screens show for `Fc1ccccc1-c1ccc(CNCc2ccccc2)o1`?
KDM5B inhibitor: inactive

Results for CCc1ccccc1-n1nc(-c2c(C)nc3scc(CC(=O)N4CCCC4)n3c2=O)cc1C ?
IP6K1 inhibitor: 0; KDM5B inhibitor: 32µM*

What do the screens show for `c1csc(-c2noc(CN3CCCC3c3ccsc3)n2)c1` (configuration not stated)?
KDM5B inhibitor: inactive
